Compound activity as filed in PubChem.
Only some compounds are listed: those with a hit (about 7.3% of all), similar ones and a draw of the others.
AmpC inh no detg: blocks E. coli AmpC beta-lactamase in detergent-free assay | AmpC nitrocefin hydrolysis, absorbance 480 nm, 0.0001% Triton | P00811 | 0.52% of 330,000 active | Potency, µM (top dose mostly 57.1 µM), for the others: at the highest dose activity change, negative = inhibition, hits mostly inhibitors;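 note: potency is the fitted concentration of half-maximal effect; plate controls were no compound for no effect and no enzyme for full effect; nearly all actives have a fitted effect of over 20% in size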
Target sequence (P00811 whole entry, looked up): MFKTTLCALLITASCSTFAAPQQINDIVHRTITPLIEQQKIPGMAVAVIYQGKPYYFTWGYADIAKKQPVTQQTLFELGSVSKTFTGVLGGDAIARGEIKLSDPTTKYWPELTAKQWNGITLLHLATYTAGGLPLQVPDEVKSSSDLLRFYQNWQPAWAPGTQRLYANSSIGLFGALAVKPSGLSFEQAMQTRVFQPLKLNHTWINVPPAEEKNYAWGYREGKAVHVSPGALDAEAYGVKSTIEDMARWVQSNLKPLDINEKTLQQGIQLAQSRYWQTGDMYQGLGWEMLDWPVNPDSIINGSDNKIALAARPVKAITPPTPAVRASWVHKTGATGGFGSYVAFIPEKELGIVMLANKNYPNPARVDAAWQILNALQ
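AmpC (5.3 nM in the dispensed reagent) in 20 mM phosphate pH 7.0 with 0.01% (detergent screen) or 0.0001% Triton X-100 was preincubated with compounds for 15 min at room temperature. Nitrocefin was then added from an 800 uM solution, and hydrolysis was followed at 480 nm.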
HCMV antiviral: blocks human cytomegalovirus replication | 4.5% of 410,000 active | activity change, negative = inhibition, % at 57.5 µM | HFF cells, HCMV-luciferase reporter, 72 h; stronger effect = lower value | AID 1259415; in the data active = activity change below about -60%; inconclusive = no clear call, values can overlap the other calls; inactive = above about -39%
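Luciferase read-out from HCMV-luciferase-infected HFFs (MOI 1 PFU/cell) 72 h post infection at 37C; compounds added after 16 h cell attachment; activity normalized between buffer-only basal and Salinomycin (10uM) inhibitor controls.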
AmpC detergent: inhibitors of E. coli AmpC beta-lactamase with detergent; P00811; AmpC hydrolysis of nitrocefin, absorbance 480 nm, 0.01% Triton; 0.041% of 370,000 active; Potency, µM (top dose mostly 114 µM), for inactives: top-dose activity change, negative = inhibition, usual class: inhibitors;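 note: potency is the fitted concentration of half-maximal effect; 0% = no-compound wells and -100% = no-enzyme wells; nearly all actives have a fitted effect of over 25% in size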
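20 mM phosphate pH 7.0 + 0.01% (detergent screen) or 0.0001% Triton X-100; 5.3 nM AmpC reagent; cpd preinc 15 min RT; nitrocefin (800 uM stock) to start; A480 q20 s × 4 min; Activity was normalised to no-enzyme and no-compound control wells.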
FMDV antiviral: antivirals against foot and mouth disease virus. FMDV antiviral cell-based qHTS. Potency, µM (top dose mostly 57.9 µM), for inactives: at the highest dose activity change, negative = inhibition, actives largely listed as inhibitors. 1.2% of 410,000 active. AID 1159524; calls by dose curve; tested in HEK293T cells; note: read-out not given here; potency is the fitted concentration of half-maximal effect; nearly all actives have a fitted effect of over 45% in size
HCV inhibitor: inhibitors of hepatitis C virus infection; Huh7.5.1 HCVcc-Cre infection, luciferase reporter, 44 h; Potency, µM (series often up to 41.8 µM), for the others: top-dose activity change, negative = inhibition, actives largely listed as inhibitors; 3.4% of 340,000 active; AID 651820; note: potency is the fitted concentration of half-maximal effect
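Cells seeded at 1,000/well and cultured 4 h, then compounds added followed by HCVcc-Cre virus (~0.5 moi). After 44 h further culture, luciferase substrate was added, plates held 15 min at room temperature, and luminescence read for 15 sec.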
Starred values were filed as active, the others as inactive; ? = inconclusive; . = not tested or not shown. Unless noted, calls come from the whole dose curve; as a rule, active = well fitted curve in the direction sought with a large enough effect; inconclusive = small, poorly fitted or top-dose-only effect, or another doubt; inactive = no such curve, though single readings can be large; an effect the other way counts as inactive or inconclusive. Unless noted, % is set by controls: 0 for no effect and ±100 for the full control effect.

SMILES	AmpC inh no detg	HCMV antiviral	AmpC detergent	FMDV antiviral	HCV inhibitor
COc1cccc(/C=N/NC(=O)c2ccc(-c3ccccc3)cc2)c1O	-46.7%	-97.6*	?	-27.2%	?
CC1=C(N2CC2)C(=O)C(CO)=C(N2CC2)C1=O	.	-96.9*	.	0.0%	?
O=S(=O)(NCc1ccccc1Cl)c1ccc(-n2cccn2)cc1	-35.2%	-6.5	-12.8%	20.1%	-6.6%
CCN(CC)Cc1nc2c(c(=O)[nH]1)C(CC)(CC)Cc1ccccc1-2	-4.6%	?	-5.2%	-2.1%	-28.2%
CC(C)C[C@H]1CNC(=S)N1C[C@H]1CCCN1C[C@H](Cc1ccc(O)cc1)N1C[C@H](CC(C)C)N(CCc2ccccc2)C1=S	.	-25.2	.	-12.4%	.
Cc1ccc(C)c(NC(=O)CCn2nc(C)c3c(C)n(-c4ccccc4)nc3c2=O)c1	.	2.4	-8.8%	0.0%	.
CC(=O)c1ccccc1-c1ccc2c(c1)CC(CNC(=O)Cc1c[nH]c3ccccc13)O2 (stereo unspecified)	.	.	.	-0.4%	.
CC(C)N(C(=O)[C@H]1CC(CC(=O)NCCN2CCOCC2)C(=O)N2CCc3c([nH]c4ccccc34)[C@]12C)C(C)C (stereo partly specified)	315.3%	1.0	.	-24.7%	?
CCN(Cc1ccccc1)C(=O)Cn1cc(S(=O)(=O)Cc2cccc(Cl)c2)c2ccccc21	.	0.0	2.4%	23.8%	.
O=C(NCc1ccc(F)c(F)c1)c1cnc(N2CCN(CCc3ccccc3)C2=O)o1	.	3.0	.	.	.
COc1ccc(C(=O)/C=C/C(=O)N(CC(=O)NC2CCCCC2)Cc2ccc(F)cc2)c(O)c1	30.8%	-115.7*	1.8%	7.08µM*	?
CC(C)NC(=O)Cn1cc(C(=O)C2CC2)c2ccccc21	-9.5%	-61.4*	3.1%	8.8%	5.9%
COc1ccc(CCNc2ncnc3sc(C)cc23)cc1OC	-17.6%	-69.8*	?	31.6µM*	2.24µM*
CCOC(=O)c1cnc2ccc(C)cc2c1Nc1ccc(N2CCOCC2)cc1	60.9%	-13.1	-7.5%	0.0%	?
Cc1nnsc1C(=O)N1CCCC(N2CCN(c3cccc(C(F)(F)F)c3)CC2)C1 (stereo unspecified)	154.4%	-61.3*	4.5%	-4.6%	-14.2%
CC(C)=CC(=O)O[C@@H]1Cc2cc3ccc(=O)oc3cc2OC1(C)C	25.9%	7.7	-3.7%	-12.2%	3.16µM*
Cc1cc(NC(=O)CSc2nnc(-c3ccco3)n2C)no1	-10.3%	-60.4*	-0.6%	-13.2%	31.4%
COc1ccc(CN2CCCC(c3nc(-c4ccncc4)ncc3-c3ccccc3C)C2)c(OC)c1 (stereo unspecified)	.	.	.	-7.9%	.
COc1cccc(-c2nc(N3CCC(C)CC3)c3ccccc3n2)c1O	-18.2%	52.2	5.8%	-24.8%	?
Cc1ccc(-n2ncc(C(=O)NCCN3CCc4ccccc4C3)c2C2CCNCC2)cc1C	.	-24.2	-1.5%	-13.3%	.
COc1ccccc1OCC(=O)N(Cc1nc(-c2ccc(Cl)cc2)no1)C(C)C	140.1%	14.5	?	-15.3%	?
COc1cc(COc2ccc3c(C)c(Cc4ccccc4)c(=O)oc3c2C)cc(OC)c1OC	-16.0%	25.9	?	?	6.31µM*
CC1C(=O)Nc2ccccc2N1C(=O)c1cccc(C(F)(F)F)c1 (stereo unspecified)	-6.6%	31.6	-6.6%	-2.9%	-12.6%
N#CC1CC(c2ccccc2)=NN1c1ccccc1[N+](=O)[O-] (stereo unspecified)	-31.2%	-64.3*	-10.9%	22.0%	?
O=C(/C=C/Nc1ccc(F)cc1F)c1cccs1	-9.2%	49.2	-13.8%	20µM*	-0.1%
SMILES	AmpC inh no detg	HCMV antiviral	AmpC detergent	FMDV antiviral	HCV inhibitor
c1ccc(-c2oc3ncnc(NCCN4CCOCC4)c3c2-c2ccccc2)cc1	186.1%	?	?	.	?
COc1ccc(OC)c(NC(=O)C2(C)CCN2Cc2ccccc2OC(F)F)c1 (stereo unspecified)	.	-1.7	.	0.0%	.
O=C(N/N=C/c1ccc(-c2ccc(S(=O)(=O)Nc3ncccn3)cc2)o1)c1cc2ccccc2cc1O	20µM*	-101.4*	-12.5%	1.8%	-8.5%
CN(Cc1ccc(OC(F)F)cc1)C(=O)c1cccc(S(=O)(=O)N2CCN(c3ccccc3)CC2)c1	.	-62.9*	.	20µM*	5.01µM*
CCCCCN1C(=O)c2ccccc2[C@@]2(C(=O)OCC)Cc3cc(OC)ccc3[C@@H]12	.	-109.4*	.	10µM*	.
COc1ccc(CCNC(=O)COc2cc(O)c3c(c2)OC(C)(C)CC3=O)cc1OC	41.1%	21.4	-10.8%	-26.5%	3.16µM*
CC(Oc1ccc(Br)cc1)C(=O)N(Cc1nc(-c2ccccc2)no1)C(C)C (stereo unspecified)	.	-70.4*	4.0%	?	.
OC1C=C2CCN3Cc4cc5c(cc4C(C1O)C23)OCO5 (stereo unspecified)	.	.	.	-10.9%	.
CNC(=O)N1CCC(C(=O)c2c(C)c(C)c(C)c(C)c2C)CC1	26.8%	-25.7	-7.9%	-20.5%	-14.2%
CCOc1ccc(NC(=O)[C@H](Cc2ccccc2)N2Cc3ccccc3C2=O)cc1	.	7.1	-5.9%	-1.4%	.
O=Cc1c2c(cc3ccc(Cl)cc13)CCC2	.	2.9	.	.	.
CC(C)=CCSc1nnc([C@@H](NC(=O)OC(C)(C)C)C(C)C)o1	17.1%	-8.7	-0.5%	-22.1%	5.7%
COc1cc(C2=NOC(C(=O)NCc3ccc(F)cc3)C2)cc(OC)c1OC (stereo unspecified)	44.2%	-83.8*	8.7%	-9.5%	?
O=C(N/N=C/c1ccc[nH]1)c1ccc2c(c1)OCO2	-26.0%	51.6	3.2%	34.2%	12.6µM*
CCN(C(=O)c1cn(-c2ccc(OC)cc2)c(=O)c2ccccc12)c1cccc(Cl)c1	.	?	-3.4%	-8.8%	.
COC(=O)c1ccc2nc(Nc3nc4c(F)cc(F)cc4s3)sc2c1	-16.9%	-70.4*	-0.4%	0.251µM*	2.3%
COc1ccc2c(c1)sc1nc(-c3ccccc3)cn12	3.4%	-97.9*	-1.5%	7.94µM*	?
CC(=O)Nc1ccc(SCc2ncc(-c3ccccc3)o2)cc1	47.2%	57.2	-5.1%	16.1%	-27.5%
Cc1ccc(CN2CCC(c3cc(-c4ccc(Cl)cc4)n[nH]3)CC2)cc1	54.9%	-98.7*	1.3%	?	12.6µM*
O=S(=O)(c1ccc(NC(=S)NCCc2ccccc2)cc1)N1CCOCC1	-16.2%	-24.1	-5.5%	42.9%	2.7%
COc1ccc(CCC(C)N2CCC(Oc3ccc(C(=O)N4CCCC4)cc3)CC2)cc1 (stereo unspecified)	85.9%	-8.2	7.4%	15.2%	?
COc1cc(CN2CCC(C(=O)NC(c3ccc(F)cc3)c3ccc4ccccc4n3)CC2)cc(OC)c1 (stereo unspecified)	.	-39.7	.	35.5µM*	.
Cc1cccc(NC(=O)Cn2cc(C(=O)C3CCCCC3)c3ccccc32)c1C	.	-92.6*	0.4%	?	.
